According to PubChem BioAssay (NCI):
The panel holds about 83,000 compounds, 20% with a hit somewhere; the sample as a whole holds those more often.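 Cells were grown in 96-well plates and exposed to the test compound at a single concentration for 48 hours; results are reported as percent growth, with values below 10 considered active.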 A number with no mark means an inactive call. The source made the active and inactive calls.

What follows are compounds tested on T-47D breast (assay: NCI-60 one-dose screen, 48 h (100 = growth as untreated, 0 = no growth, -100 = all killed)). Conditions: 10 µM unless noted.
With `Cc1cc(=O)oc2cc(Oc3nc(-c4ccccc4)cn4c(-c5ccccc5)cnc34)ccc12` the growth was 38.5%. Work on `Cc1ccc2c(n1)C[C@H](C(C)(C)O)CC[C@H]2C` yielded a growth of 96.5%. In the case of `Nc1nc(N)c2c(n1)NC(c1cccc(Nc3ccnc4cc(C(F)(F)F)ccc34)c1)CC(c1ccc(Cl)cc1)=N2` (stereo not given), the growth is reported as 73.7%. Work on `C(CCCSC1=NCCN1)CCSC1=NCCN1` yielded a growth of 101%. In the case of `O=S(=O)(Nc1ccc(Br)cc1)c1ccc(-c2cnc(C3CC3)o2)cc1`, the growth is reported as 18.6%. Compound `Nc1n[nH]c2cccc(C#Cc3cccc(C(=O)Nc4ccc(Cl)c(C(F)(F)F)c4)c3)c12` has a growth of 33.5%. `NC(=N\N=C/c1ccc(Cl)cc1Cl)/C(N)=N\N=C/c1ccc(Cl)cc1Cl` gave a growth of 10.8%. With `COc1cc(C(=O)/C=C/c2c(-c3cccs3)nc3sc(C)cn23)cc(OC)c1OC` the growth was 3.31% (active). `Nc1nc(=O)n([C@H]2CC=C(CO)O2)cc1F` was tested, and the growth was 98.6%. With `COc1ccc(Nc2nccc(Nc3ccc4[nH]ncc4c3)n2)cc1` the growth was -3.74% (active). In the case of `Cc1[nH]c(C(=O)Nc2ccccc2OC2CCNC2)c(Cl)c1Cl` (stereo not given), the growth is reported as 83.2%. `CCN1CCN(CCOc2ccc(CNc3ccc4nc(CCC5CCCCC5)[nH]c4c3)cc2)CC1` was tested, and the growth was -8.02% (active). `O=C1NCCS(=O)(=O)/C1=C\C=C\c1cccc(C(F)(F)F)c1` was tested, and the growth was 22.6%. `CCCCCCCCCCCCCC[n+]1ccc2c(C)c3c(c(C)c2c1)c1cc(O)ccc1n3CC` was tested, and the growth was -25.5% (active). With `CCCc1cc(CCC)n2nc(N)nc2n1` the growth was 110%. For `O=S(=O)(c1ccc(NCSc2nc3ccccc3s2)cc1)c1ccc(NCSc2nc3ccccc3s2)cc1`, the growth was 63.9%. `COc1cc(/C=C2\CN(S(=O)(=O)c3ccc(C)cc3)C/C(=C\c3cc(CN4CCCC4)c(O)c(OC)c3)C2=O)cc(CN2CCCC2)c1O` gave a growth of 40%. For `Cc1cccc(CN(Nc2ccccc2)c2ccccc2)n1`, the growth was 87.2%. Work on `O=C(NS(=O)(=O)c1ccccc1)n1cc(-c2ccncc2)c(-c2cc(O)cc(Cl)c2)n1` yielded a growth of 90.1%. `CCCCN(CCC#N)C(N)=O` showed a growth of 100%. For `CCOC(=O)/C(=C/c1ccc([N+](=O)[O-])cc1)C(=O)c1ccccc1`, the growth was 41.9%. With `N#Cc1c(-c2ccc(F)cc2)cc(-c2cccc(Cl)c2)[nH]c1=O` the growth was 59.9%. Work on `O=C(Nc1cccc(Cn2c(=O)[nH]c3ccc(Oc4ncccn4)cc3c2=O)c1)c1cccc(Cl)c1` yielded a growth of 20.6%. In the case of `O=C1c2c(c3c4cccnc4[nH]c3c3ccc4ccccc4c23)C(=O)N1O`, the growth is reported as 40.7%. Work on `COC(=O)c1nc(-c2ccccc2)oc1S(=O)(=O)N1CCN(c2ccc(OC)cc2)CC1` yielded a growth of 59%. `O=C1c2ccccc2-c2c1c1ccncc1c(=O)n2CCCn1ccnc1` showed a growth of 23.6%. `COc1cc(-c2c(-c3ccccc3)c[nH]c2C(=O)NCCCO)c(OC)c2c1OCO2` showed a growth of 90.9%. Work on `C=C(C)Cn1c(SCC(=O)c2cccs2)nc2sc3c(c2c1=O)CCCC3` yielded a growth of 58.7%. Work on `CNC1=C([N+](=O)[O-])C(c2ccc(OC)cc2)C(C#N)=C(c2ccc[nH]2)O1` (stereo not given) yielded a growth of 100%. `Cn1cc(-c2nc(-c3c[nH]c4c(Cl)nccc34)cs2)c2ccccc21` gave a growth of 87.1%. With `N/C(=N\c1nc2ccccc2s1)NC(=O)Nc1ccccc1` the growth was 39.4%. Work on `C#Cc1ccc(NC(=O)Cc2ccc(/C=C/C(=O)c3nccn3C)cc2)cc1` yielded a growth of 69.2%. `Cc1cc2c(C(C)C)c(O)c(O)c(/C=N/O)c2c(O)c1-c1c(C)cc2c(C(C)C)c(O)c(O)c(/C=N/O)c2c1O` showed a growth of 10.2%. `O=C(Nc1ccc2[nH]ncc2c1)c1csc(Nc2ccccc2)n1` gave a growth of 37.1%. `COC(=O)c1nc(-c2ccccc2)oc1S(=O)(=O)NCC(c1ccc(Cl)cc1)N1CCCCC1` (stereo not given) showed a growth of 52.1%. `O=C(Nc1ccc(Oc2cccc(F)c2)c(Cl)c1)c1cnccn1` showed a growth of 38.3%. With `COc1ccc(Nc2nc(Nc3cc(C)[nH]n3)c3cc(OC)c(OC)cc3n2)cc1` the growth was -52.1% [20 µM] (active). With `COC(=O)c1cc(-c2ccc(OC)c(OC)c2)[nH]c1N/N=C/c1c(Cl)cccc1Cl` the growth was 40.9%. `CC(C)=CCC[C@](C)(O)C1CC[C@]2(C)[C@@H]1CC[C@@H]1[C@@]3(C)CC/C(=N\OCCC#N)C(C)(C)[C@@H]3CC[C@]12C` (stereo not given in full) showed a growth of 52.6%. Work on `N#C/C(=C\c1cccc2cnccc12)N1N=NC2C=CC=CC21` (stereo not given) yielded a growth of 23.8%.
